According to the supplement of paper PMC10681739:

Tests used:
[1] = target: T1, ETS1 (UniProt P14921); assay: ETS1 binding intensity (PBM fluorescence), ETS1 alone (arbitrary fluorescence units); higher = stronger binding; details: ETS1 concentration 1 nM; RUNX1 concentration 0 nM
T1 sequence: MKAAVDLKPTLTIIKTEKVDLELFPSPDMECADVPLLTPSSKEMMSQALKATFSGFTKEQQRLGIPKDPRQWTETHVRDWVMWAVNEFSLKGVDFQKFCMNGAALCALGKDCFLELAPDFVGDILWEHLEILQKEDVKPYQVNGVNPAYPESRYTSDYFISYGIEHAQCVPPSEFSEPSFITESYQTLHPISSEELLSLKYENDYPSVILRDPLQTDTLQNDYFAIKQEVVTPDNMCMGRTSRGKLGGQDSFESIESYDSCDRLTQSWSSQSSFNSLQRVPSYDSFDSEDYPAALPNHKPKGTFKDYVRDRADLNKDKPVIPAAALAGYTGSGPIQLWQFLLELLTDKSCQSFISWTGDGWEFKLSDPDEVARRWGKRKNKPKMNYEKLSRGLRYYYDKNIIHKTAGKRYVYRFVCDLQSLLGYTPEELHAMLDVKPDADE

[2] = target: RUNX1 (UniProt Q01196); assay: RUNX1 binding intensity (PBM fluorescence), RUNX1 alone (arbitrary fluorescence units); higher = stronger binding; details: RUNX1 concentration 2 nM; ETS1 concentration 0 nM
Sequence of RUNX1 (Q01196 whole entry): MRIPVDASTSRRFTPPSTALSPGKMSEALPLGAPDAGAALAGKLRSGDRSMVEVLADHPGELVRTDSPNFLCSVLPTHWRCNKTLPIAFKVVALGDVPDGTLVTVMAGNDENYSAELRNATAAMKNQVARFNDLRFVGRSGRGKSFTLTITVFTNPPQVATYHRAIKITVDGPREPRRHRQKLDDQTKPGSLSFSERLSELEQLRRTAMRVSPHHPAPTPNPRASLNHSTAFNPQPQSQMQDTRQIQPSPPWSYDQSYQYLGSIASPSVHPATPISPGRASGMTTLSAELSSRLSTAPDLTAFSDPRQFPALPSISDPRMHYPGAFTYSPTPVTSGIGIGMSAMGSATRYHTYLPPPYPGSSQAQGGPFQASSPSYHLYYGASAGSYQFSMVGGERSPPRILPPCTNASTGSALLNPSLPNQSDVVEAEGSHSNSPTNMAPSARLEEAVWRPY
Experimental: (§1)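 Cooperative gcPBM on 36-bp genomic probes with neighbouring ETS1 and RUNX1 sites. Recombinant human RUNX1 (2 nM) was incubated alone or with ETS1 (25 nM) and detected with anti-RUNX1 antibody plus Alexa488 secondary. Values are medians over 4 replicate spots; the RUNX1+ETS1 data were normalised to the RUNX1-only data. The probes sit in constant array flanks that are not printed.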

[3] = target: T1, ETS1; assay: ETS1 binding intensity (PBM fluorescence) in presence of RUNX1, normalised to ETS1-only experiment (arbitrary fluorescence units); higher = stronger binding; details: ETS1 concentration 1 nM; RUNX1 concentration 25 nM
[4] = target: RUNX1 (UniProt Q01196); assay: RUNX1 binding intensity (PBM fluorescence) in presence of ETS1, normalised to RUNX1-only experiment (arbitrary fluorescence units); higher = stronger binding; details: RUNX1 concentration 2 nM; ETS1 concentration 25 nM
Experimental: as §1
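For RUNX1 binding intensity (PBM fluorescence) in presence of ETS1, normalised to RUNX1-only experiment in this document: Full-length recombinant human ETS1 or RUNX1 bound to double-stranded 36-bp genomic probes on microarrays, detected by protein-specific primary antibody and Alexa488 secondary, spot fluorescence as median of four replicate spots.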
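For RUNX1 binding intensity (PBM fluorescence), RUNX1 alone in this document: Full-length recombinant human RUNX1 bound to double-stranded 36-bp genomic probes on a high-density microarray, scored as Alexa488 fluorescence per spot via anti-RUNX1 antibody, median of four replicate spots.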

Row | Sequence | ETS1 binding intensity [1] | RUNX1 binding intensity [2] | ETS1 binding intensity [3] | RUNX1 binding intensity [4]
1 | GAAATGAAGGCCGGATGTCAGTAACCACAAACGAGC | 7620 | 1040 | 47500 | 11000
2 | ACCTCAGGTACCGGAAGACCACAATTCCCAGGAGTC | 2950 | 965 | 4740 | 1740
3 | GGAATTTCTTTTTCCGGTCCCGCAGGGTCAGCTGAG | 1240 | 735 | 1520 | 1750
4 | TACGTCACTTCCGGGCCGCCGTCCTGCGGGCAAGGG | 2570 | 799 | 3920 | 2270
5 | GCGCAAGGATCCGGTTTGTTGTGGTGTGGGGAGGGG | 517 | 814 | 503 | 1070
6 | TTTCCACTTCCTGTTCTACTTGTGGCTACTGACTCA | 2530 | 1100 | 2890 | 3380
7 | GGGCAGGGCATTTCCTTTGTGGCTGGTGCTCACGGA | 493 | 710 | 413 | 1360
8 | GCCACCTCTTCCTGTGTTGCAAACCACAGGTCCACC | 805 | 1600 | 1320 | 5050
9 | CATGCGTCACCTTCCTGTGTGGTCAGCAGTGCTTGC | 383 | 915 | 468 | 1420
10 | GTTTCTCTGGCCAGGAAATTGAGGTTTCTGTTAGTC | 2010 | 851 | 3260 | 1660
11 | CCGGGACAGGAAGAGGCTGGGGACCGCGGCGAAGGT | 1440 | 710 | 1550 | 1030
12 | CCAAAAACCCCAGGAGGATGTGGTGAGGAGGGAAGG | 1110 | 831 | 2590 | 1040
13 | GAAAGGGTTCATCCAGGAAACCACAACCCAGTGCCG | 808 | 1440 | 1820 | 2110
14 | GCTGCTTCCGGCCGCTGGTCGCAGGGCTGCGGGACT | 865 | 677 | 1000 | 1760
15 | CCCACAGGAAATCCCCTGGTCTGTGGCGCCTCTGAT | 881 | 766 | 823 | 1110
16 | CCTGGTCCGGAAGCGCTGTCCCCGCCTCCCGCATAG | 1950 | 822 | 2430 | 1430
17 | TGCGCGCCGGCTTCCGCTGCGGCCAGTCGGGCGGCG | 668 | 647 | 635 | 1240
18 | CAGAAACATCCCTCCTGCCGCCGCTTTGTGGTACCA | 378 | 983 | 526 | 925
19 | ACCAGAACAGGAAATGTTAGTGGTTGAGTTAACGGT | 3760 | 700 | 5800 | 1260
20 | CATGGGACCCGGAAGTGTGTGGTAAAGCGCCGGGGC | 3590 | 896 | 9470 | 2350
21 | CTTGCTTAACGCTTCCTGAGGGGTGGTTTGGGTTTT | 448 | 837 | 369 | 953

Row | Sequence | ETS1 binding intensity [1] | RUNX1 binding intensity [2] | ETS1 binding intensity [3] | RUNX1 binding intensity [4]
22 | TGACTTCCTCCTCTTCACTAACAGAAACCTCAATTT | 440 | 1400 | 526 | 2570
23 | CAGCTAGCCGGAAGAAGCTGCGGCGACAGCGTCCTG | 1690 | 759 | 2110 | 1020
24 | AATCCAACACTTCCTCCTCCACCGCAGAAAGGCAAC | 518 | 1490 | 966 | 2670
25 | AGCTGTTTGGTCACAGGATGTGGTTATTAGAATAGG | 4800 | 894 | 27900 | 4040
26 | AGCGTTTCCTGCCTGTCTGGGGCTGACAAACCACAA | 623 | 930 | 492 | 2120
27 | TGTCTCTGCCGCCGGAAACCGCGCCGTAGATCATGC | 5360 | 945 | 7800 | 1420
28 | CTGTCATCTTCCTGACAGCACGCCCACAAAGGACCA | 482 | 843 | 377 | 916
29 | GGACGCTTCCGGTGGAAGGGAGCTGTTGCGGGGCTT | 1410 | 716 | 1660 | 1950
30 | CAGGGCACCTCCTACTTCCCCCCGCAGATAACTACC | 875 | 999 | 1010 | 906
31 | GTGTGCGTGAGAAGAGGAAGTGGTTAGGAAGACACA | 4030 | 801 | 12200 | 1900
32 | CCCCGCGGAACTCTGGCACAGTCAGCTGACCGCAGA | 424 | 1600 | 2000 | 1440
33 | AGAACCACTTCCTCTCAGTAAACCACAGAGACTGTA | 592 | 1790 | 1310 | 5880
34 | ACTACAGGAGGAAACTACAGCCTAAACCACATGCAA | 510 | 975 | 1010 | 892
35 | ATGAACCACTTCCTGTGTGTTCCCACAGAGGTCAGG | 2670 | 742 | 4320 | 7110
36 | ACAGAGCAGGAAGCAGCCCTCACCACAGATGAAGCA | 686 | 760 | 1210 | 1360
37 | CTGCTGCCGCGAACAGGAAACCACTACAATCAGGAG | 2840 | 816 | 4530 | 1100
38 | AAAACAACTCCAGGATGTGGTTTTACTCAGAATGTA | 1310 | 928 | 7410 | 2710
39 | TTGTCTGCATCCTGTGCTGTGTGGTAGCTCTGGGTT | 510 | 702 | 541 | 1490
40 | CCGGGCTGCGGAAGGCGGGAATTCTGCGGTTCGCGG | 405 | 1230 | 1990 | 1720
41 | GGAGCAAGGATGACAGGATGTGGCTTAGGGGGAGGC | 5020 | 708 | 7820 | 1000
42 | CACGCCTGCGGAAGATGAAAACCACACGTCATGCAG | 448 | 960 | 803 | 915

Row | Sequence | ETS1 binding intensity [1] | RUNX1 binding intensity [2] | ETS1 binding intensity [3] | RUNX1 binding intensity [4]
43 | GAGCAGTGGTGGGAAATGTGGGGTTGGGGGTAAAGG | 493 |  | 390 | 843
44 | CTAACCCTGCTTCCTCTTAGTGGTTTCCCCCAACCT | 616 | 1620 | 793 | 3220
45 | ACACAGAGAGTGAGAGGAAGTGGTTTAGAGATGAGA | 2440 | 769 | 3210 | 1050
46 | TGTTTTCGCTCTTCCTGGCCTTGCGGGCAGCCAGGA | 390 |  | 783 | 1510
47 | GGTCTCACCGCTCTTCCGCTTGCGGTTTCGGGGGCC | 780 |  | 5370 | 4570
48 | ACTGAACAAACCGGATGTGGTTCCCACCTGCAATCT | 25000 |  | 29500 | 11400
49 | GCCGGGCACTTCCTGTGGAGGCCGCAGCGGGTGCGC | 1330 |  | 1560 | 1780
50 | GCCACAGCCGGAAGCAGGCTGACCACAAGTGCTAAG | 1880 |  | 18700 | 6190
51 | ACTTTCGCGACGCAGGAAGCGCCCACAAAGGGAGGA | 2020 |  | 3000 | 889
52 | CCCCTCACTTCCCTCAACCCTTCCCACAAACTGGGA | 597 |  | 571 | 2350
53 | ACCCCAGGTACCGGAAGACCACAATTCCCAGGAGTC | 2220 |  | 3710 | 1880
54 | TACGGGAACTTCCTTTTCTTGTGGTGTGGCCGGGTC | 571 |  | 853 | 2050
55 | ACATGGTCTCGCTTCCTGTTTACACCACAGAAAGCT | 2820 | 1040 | 4140 | 1850
56 | CTTTAAGGAGGCGGAAAAGTTAACCGCGATGGGCAG | 533 | 996 | 1430 | 1050
57 | TGACATGGCTTCCGCCTTGGGCTTTGTGGTCTCCCA | 513 | 890 | 1150 | 1760
58 | AGACCCGGAAGAACTTGTCCCAGTGTTGACCACACC | 505 |  | 1100 | 938
59 | GAGAAACAAACAGGATGTGGTCTCTGCCCTGGAGGA | 7010 |  | 12000 | 2420
60 | CCAGACCCGGCGGAACTACCGTGCCCACAAGGCAGC | 396 |  | 564 | 894
61 | TGTCCACCTCTACGGAAGTGCGCCGCAGTCCGCCAG | 1620 | 792 | 2370 | 908
62 | AGGGTGTGGAGGAAGTGGCTTACAACCACTTTGTCT | 1270 | 764 | 1500 | 1090
63 | AACAGCACACAGGAAGTTACCGCTGAAGCAAAGGAG | 2750 | 813 | 4760 | 1250

Row | Sequence | ETS1 binding intensity [1] | RUNX1 binding intensity [2] | ETS1 binding intensity [3] | RUNX1 binding intensity [4]
64 | TGCGACGGAAGCAGGAACTTGCTAACCACAAAACCC | 1350 | 1790 | 13200 | 3420
65 | GTGGAAAGGAAATGTGTCATCTGTGGTTTGGTTTTA | 645 |  | 2110 | 1410
66 | CACCCGCCCCCCGGAAGTGCCGGTGGTTGGGCTCCG | 5120 | 703 | 7610 | 1540
67 | ACCCTGAAATTACCCGGATGTGGTCCCCGCGCGCGC | 6470 |  | 8100 | 1930
68 | CAGCTCCGACTTCCGGGTGCGGTACGGCGAAGCAGA | 1320 |  | 1610 | 2140
69 | TATTCTTCCTGTACTTAAGCTTGCTGGTGTGGTTTC | 397 | 868 | 492 | 1560
70 | CTACCCTCCCTCTTCCTGTGGTTTCTCAAACATGTC | 729 | 2470 | 937 | 5090
71 | ATCCCACTATAGGAAGCTTCTCTGTGGTTTTGAGCC | 369 |  | 1640 | 1910
72 | GACAGGAAGTGACCTCAATTTCCCCGGCCACAGAAA | 2650 | 809 | 4280 | 1770
73 | CCATTCACGGGCTTCCGCGGTGTCCCCACCCCCTAA | 724 |  | 760 | 1160
74 | GACAGAGGAAACTAGGTGTGACAACCACAAACAGCT | 432 |  | 651 | 785
75 | CACTCCCCGCATCCGGTCTGCGGCGCGCTCGGGGCC | 3830 | 912 | 4710 | 29400
76 | ATAAACAGGAAGCTGAGTATGTGACCACAGACATTC | 1670 |  | 5200 | 1630
77 | GGAACAGGAAGCGGCAGAAATAGCAGCCACCGCGGC | 960 |  | 1540 | 1310
78 | ACAGATACAGCCTCAGGAAGTGGTTTTGTATCTCTG | 3200 | 682 | 6160 | 1070
79 | CTAAACCGGAAGCCGCCCCTCTGACCGCTCTAAAAC | 5350 | 1070 | 5990 | 2010
80 | CTCACCCCTGGAGGATGTGGGTTTCCAGGCTGACAG | 836 | 849 | 2130 | 1190
81 | TCAGAACCAGGAAACTGAAGGCGGTTACTCCACATA | 526 |  | 663 | 875
82 | AGTTTCTTCTTTCCGGTGGGTTTGTGGTCTTGCTGA | 1160 |  | 2990 | 2770
83 | TTTTCTTTCCTAGGAAGTGGTTGCTGGGTTCTGAGG | 785 |  | 721 | 872
